# VACV Venus inh: inhibitors of vaccinia virus (Venus reporter); 330,000 tested, 0.46% active; Potency, µM (series often up to 36.5 µM), inactives show top-dose activity change, negative = inhibition, actives largely listed as inhibitors; Vaccinia virus Venus reporter expression, fluorescence; calls by dose curve; tested in A549 cells; further: potency means the concentration at half of the fitted maximal effect; nearly all actives have a fitted effect of over 30% in size
# VACV mCherry inh: inhibitors of vaccinia virus infection (mCherry reporter signal) | Vaccinia virus mCherry reporter infection, fluorescence | Potency, µM (series often up to 36.5 µM), for the others: top-dose activity change, negative = inhibition, actives largely listed as inhibitors | 310,000 tested, 0.63% active | AID 720579; calls by dose curve; tested in A549 cells; further: potency means the concentration at half of the fitted maximal effect; nearly all actives have a fitted effect of over 35% in size
# HCMV antiviral: inhibitors of human cytomegalovirus. HFF cells, HCMV-luciferase reporter, 72 h; active compounds read low. activity change, negative = inhibition, % at 57.5 µM. 410,000 tested, 4.5% active. AID 1259415; in the data active means activity change below about -60%; inconclusive means no clear call, values can overlap the other calls; inactive means above about -39%
#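 After 16 h attachment at 37C, HFF cells received test compound and HCMV-luciferase (1 PFU/cell); reporter luminescence read 72 h later, data normalized against buffer-only and known inhibitor Salinomycin.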
# Lassa entry inh: blocks Lassa virus binding to or entry into cells; Lassa virus pseudotype entry inhibition, cell reporter; Potency, µM (titrated, usually from 37.9 µM), for the others: at the top dose activity change, negative = inhibition, usual class: inhibitors; 300,000 tested, 1.2% active; calls by dose curve; tested in HEK293 cells; further: potency means the concentration at half of the fitted maximal effect; nearly all actives have a fitted effect of over 50% in size
# FMDV antiviral: blocks foot and mouth disease virus; FMDV antiviral cell-based qHTS; Potency, µM (series often up to 57.9 µM), for inactives: top-dose activity change, negative = inhibition, actives largely listed as inhibitors; 410,000 tested, 1.2% active; calls by dose curve; tested in HEK293T cells; further: read-out not given here; potency means the concentration at half of the fitted maximal effect; nearly all actives have a fitted effect of over 45% in size
# MARV entry inh: inhibitors of Marburg virus binding or cell entry; Marburg virus pseudotyped entry inhibition, cell reporter; Potency, µM (titrated, usually from 37.8 µM), without a hit: top-dose activity change, negative = inhibition, usual class: inhibitors; 300,000 tested, 1.8% active; calls by dose curve; tested in HEK293 cells; further: potency means the concentration at half of the fitted maximal effect
# Starred values were filed as active, the others as inactive; i = inactive; ? = inconclusive; . = no result shown; + = active, no number; [ ] = another dose, or the depositor's remark. Most compounds without a hit are left out; they make up all but 6.5% or so of the library. On the % scale 0 is the no-effect control and ±100 the full control effect.
SMILES,VACV Venus inh,VACV mCherry inh,HCMV antiviral,Lassa entry inh,FMDV antiviral,MARV entry inh
C/C(=N\Nc1nc(C)c(C)s1)c1ccc([N+](=O)[O-])cc1,?,?,53.6,.,28.2µM*,?
Cc1ccc2onc(CC(=O)N(C)c3ccccc3)c2c1,-3.2%,0.3%,-4.6,-27.3%[46.1 µM],13.8%,.
O=S1(=O)CCOC[C@H](c2ccccc2)N1Cc1cccc(Cl)c1,-14.1%,-5.2%,-79.8*,.,0.0%,.
COc1ccc(C2=NCC(C)n3nc4cc(C(F)(F)F)ccc4c32)cc1 (stereo not given),.,.,86.9,.,.,.
Clc1ccc(-c2ccc(/C=N/Nc3cc(N4CCOCC4)nc(N4CCOCC4)n3)o2)cc1,-11.6%,.,-34.2,6.1%,?,6.31µM*
C=CCNc1nc2c(c(=O)n(C)c(=O)n2C)n1CC,-3.2%,-1.6%,-12.4,.,-16.3%,.
CC(NC(=O)c1ccccc1)C(=O)NNC(=O)c1ccccc1Cl (stereo not given),.,.,-63.5*,.,-2.2%,.
Cn1cnc2c(SCc3ccccc3)ncnc21,-2.2%,i,-18.8,?,50.6%,?
CCN1C(=O)S/C(=C/c2ccc(Oc3ccc([N+](=O)[O-])cn3)c(OC)c2)C1=O,?,-17.6%,?,.,-16.9%,.
CC1=CC(=O)c2ccccc2C1=O,-11.3%,-13.4%,?,4.0%,-12.8%,25.5%
Cc1cc(S(=O)(=O)NCc2ccccc2)ccc1OCC(=O)NCc1ccccn1,-1.5%,-14.8%,29.6,?,49.0%,-4.9%[46.1 µM]
O=C1c2[nH]nc(-c3ccccc3O)c2C(c2cccc(O)c2)N1Cc1ccco1 (stereo not given),-23.5%,.,21.3,0.501µM*,-13.2%,0.4%
CCOc1ccc(CNC(=O)C2CCN(c3nnc(C)c4c(C)n(-c5ccc(C)cc5)nc34)CC2)cc1,.,.,-74.5*,.,?,.
CC1=NOC(=O)/C1=C/c1ccc(N(C)C)cc1,.,.,38.9,-4.7%,-7.1%,4.9%
CCOC1=C2[C@H](c3ccccc3)N(S(=O)(=O)c3ccc(C)cc3)[C@H](C(C)C)[C@H]2C(C#N)(C#N)C(C#N)(C#N)C1,.,.,-76.4*,.,.,.
O=S(Cc1ccc(Br)cc1)Cc1nnc(SCc2c(Cl)cccc2Cl)n1-c1ccccc1 (stereo not given),?,?,?,?,28.2µM*,?
CN1CCN(C(=O)CCn2c(=O)c3cccn3c3cccnc32)CC1,-6.7%,-7.2%,+,17.1%[46.1 µM],-4.6%,14.5%[46.1 µM]
COc1ccccc1NC(=O)Cn1c(=O)n(-c2ccc(C)cc2)c(=O)c2c1cnn2C,-0.5%,1.7%,17.2,15.0%[46.1 µM],-26.4%,6.0%[46.1 µM]
COc1ccc(CNC(=O)CC(c2ccc(OC)cc2)N2Cc3ccccc3C2=O)cc1 (stereo not given),-13.8%,-7.0%,?,-0.3%[46.1 µM],12.8%,.
O=C(c1cccc(S(=O)(=O)NCc2ccccc2)c1)N1CCCCC1,-9.8%,-14.7%,-8.3,1.4%,20.7%,1.5%
COc1ccc(-c2cc(C)no2)cc1S(=O)(=O)N1CCN(c2ccc([N+](=O)[O-])cc2)CC1,.,.,+,.,-24.5%,.
Cc1ccc(NS(=O)(=O)c2cccc(C(=O)NC3CCN(Cc4ccccc4)CC3)c2)cc1,?,?,?,-12.5%,-28.3%,?
C=C1CCC[C@]2(C)C[C@H]3OC(=O)[C@H](CNCCc4ccccc4OC)C3CC12 (stereo not given in full),.,.,.,.,-26.5%,.
COc1ccccc1NCCC(=O)OCC(=O)NC1CC1,.,.,-83.1*,.,5.0%,.
CCOC1=C2CN(S(=O)(=O)c3ccc(C)cc3)C(c3ccc(CC)cc3)CC2N(S(=O)(=O)c2ccc(C)cc2)C(c2ccc(CC)cc2)C1 (stereo not given),-2.5%,-12.8%,-27.7,.,?,.
SMILES,VACV Venus inh,VACV mCherry inh,HCMV antiviral,Lassa entry inh,FMDV antiviral,MARV entry inh
COC(=O)/C=C1/SC(=NC(=O)c2ccc(F)cc2)NC1=O,-5.9%,i,23.6,-13.2%,39.8µM*,14.1%[46.1 µM]
C/C(=N\Nc1ccc([N+](=O)[O-])cc1)c1ccc(-n2nncc2C)cc1,?,?,-66.4*,?,-9.8%,?
CCc1ccc(NC(=O)c2sc3ncnc(N(C)C4CCCCC4)c3c2C)cc1,6.8%,3.6%,-1.6,2.8%[46.1 µM],-15.1%,.
C[C@@H]1CCc2cc(F)cc3c(O)c(C(=O)NC[C@H]4CCCO4)c(=O)n1c23,.,.,.,.,.,-22.0%[46.1 µM]
O=C(Nc1ccc(Cn2cccn2)cc1)c1ccc(COc2ccccc2Br)cc1,?,?,-83.4*,?,14.1µM*,-13.7%[46.1 µM]
O=C(N/N=C/c1ccccc1F)c1cc2c(ccc3ccccc32)o1,.,.,-9.5,.,-5.5%,.
CC(NC1CCN(Cc2ccccc2)CC1)c1ccc(F)cc1 (stereo not given),-10.7%,-21.1%,-2.8,?,-20.8%,?
CCc1cccc2c1Sc1ccccc1CC2N1CCNCC1 (stereo not given),.,.,-97.9*,.,?,.
CCn1nc(-c2ccc(C)cc2)nc2c(=O)n(C)c(=O)nc1-2,3.16µM*,2.51µM*,.,.,.,.
CCCn1c(C(O)c2ccc(OC)c(OC)c2)nc2ccccc21 (stereo not given),.,.,-68.7*,.,?,.
O=C(c1csnn1)N1CCC2(CC1)CN(c1ccccn1)C2,.,.,.,.,-10.6%,.
COc1cccc(CC2(CO)CCCN(Cc3c(C)cc(C)cc3-n3cccn3)C2)c1 (stereo not given),-23.2%,-7.8%,-68.8*,.,-10.5%,.
C/C(=N/NC(=O)c1ccc(C(C)(C)C)cc1)c1ccccn1,?,2.82µM*,-98.0*,?,-10.2%,?
O=C1COc2ccc(-c3csc(NCCc4ccccc4)n3)cc2N1,-13.1%,-20.0%,14.9,?,39.8µM*,?
Cc1ccc(S(=O)(=O)N(CC(=O)N2CCC(C)CC2)Cc2ccccc2F)cc1,.,.,-62.6*,?,14.0%,?
CC1(CCc2ccc3c(c2)OCO3)NCCc2c1[nH]c1ccccc21 (stereo not given),.,.,-86.9*,.,-23.3%,.
CCC1(C2CCN(C(=O)c3ccc(C)c(C)c3)CC2)NC(=O)N(CCc2scnc2C)C1=O (stereo not given),-6.5%,i,.,.,11.7%,.
COc1ccc(-c2nnc(SCC(=O)c3ccc(NC(C)=O)cc3)o2)cc1OC,-7.0%,i,27.0,-17.5%[46.1 µM],-21.9%,.
COc1ccc(C(=O)O/N=C/c2c(C(F)(F)F)nn(C)c2SCc2ccccc2Cl)cc1,.,.,-82.1*,?,-18.7%,?
COc1cc(C(=O)O/N=C(\N)Cc2ccc([N+](=O)[O-])cc2)cc(OC)c1OC,?,?,?,3.16µM*,?,2.51µM*

# Compound activity as filed in PubChem BioAssay.
